We go through 96 compounds from PubChem BioAssay AID374 (University of Pittsburgh Molecular Library Screening Center, 2006).

As a reminder, the inhibition is the change of the read-out against control, counted positive when it falls.

The campaign covered roughly 65,000 compounds. About 100 (0.15%) were called active. The sample holds actives, similar compounds and a random draw of the others, so the mix is not that of the screen.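 The calls were made as follows: active = inhibition above about 50% (limit read from the data); inconclusive = inhibition over screen mean plus 3 SD, below that limit; inactive = the rest.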

The target in this experiment is Dual specificity protein phosphatase 1 (Homo sapiens) (UniProt P28562). Kind of experiment: blockers of human DUSP1 activity – biochemical, in vitro, primary screen (AID 374).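 Also: 0% = DMSO max control wells and 100% = wells with enzyme stopped by NaOH.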 The note with it: recombinant MKP-1, OMFP hydrolysis fluorescence; stronger effect = higher value;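 compounds tested at a single concentration somewhere between 10 and 100 µM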.
Chain of Dual specificity protein phosphatase 1 (Homo sapiens) (P28562 whole entry, looked up): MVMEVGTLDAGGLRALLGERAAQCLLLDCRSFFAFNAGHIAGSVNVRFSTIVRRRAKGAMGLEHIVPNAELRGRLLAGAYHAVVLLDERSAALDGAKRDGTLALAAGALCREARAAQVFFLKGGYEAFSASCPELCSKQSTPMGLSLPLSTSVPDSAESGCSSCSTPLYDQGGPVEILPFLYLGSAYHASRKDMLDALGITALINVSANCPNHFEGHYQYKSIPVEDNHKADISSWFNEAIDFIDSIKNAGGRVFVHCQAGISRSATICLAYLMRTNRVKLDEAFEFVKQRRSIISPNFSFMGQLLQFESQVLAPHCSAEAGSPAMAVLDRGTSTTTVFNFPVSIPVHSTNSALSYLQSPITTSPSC
In the case of `Cn1cccc1C(=O)NC(=O)COC(=O)Cc1coc2ccc3ccccc3c12`, the inhibition is 31.4% (inactive).
As for `CC(C)C[C@H](NC(=O)Nc1cccc(C(F)(F)F)c1)C(=O)O`, the figure is -11.4% (inactive); as for `COc1cc(Br)cc(/C=N/c2ncn[nH]2)c1O`, -1.54% (inactive).
Consider `C=C(C)Cn1c(N2CCCC2)nc2c1c(=O)[nH]c(=O)n2C`, for which the inhibition is 4.46% (inactive).
As for `COCCCn1c(CCC(=O)O)ccc1-c1ccc(F)cc1`, the figure is 33.1% (inactive); as for `CCCC(NC(=O)c1ccccc1)c1nc2ccccc2n1Cc1ccc(C(=O)OC)o1` (stereo unspecified), -11.6% (inactive); as for `O=C(Cn1nc(Cc2cccnc2)c2ccccc2c1=O)NCC1CCCO1` (stereo unspecified), -5.72% (inactive).
For `COc1ccc(CCN2CNc3c(c(=O)n(C)c(=O)n3C)C2)cc1OC`, the inhibition was -8.44% (inactive).
`CCOC(=O)CSc1nnc(-c2ccco2)n1C`: the inhibition is -29.8% (inactive).
In the case of `O=C(O)CN(Cc1ccco1)S(=O)(=O)c1ccc(F)cc1` it was -3.94% (inactive); in that of `CCN(CC)S(=O)(=O)c1cccc(C(=O)Nc2cc(C)nn2-c2nc(C)cc(C)n2)c1`, -26.4% (inactive); in that of `CCOC(=O)C1CCCN(C(=O)c2cncc(Br)c2)C1` (stereo unspecified), -1.24% (inactive).
As for `S=C1SCN(CCN2CCOCC2)CN1Cc1ccccc1`, the inhibition is 22.5% (inactive).
Turning to `Cc1ccc(C(C(=O)NCc2ccco2)N(CC2CCCO2)C(=O)Cn2nnc3ccccc32)cc1` (stereo unspecified), the inhibition was 4.86% (inactive).
With `CCOc1ccc(OCc2ccc(C(=O)Nc3cccc(C)n3)o2)cc1`, the inhibition is -1.14% (inactive).
As for `COC(=O)c1ccc(C2C3=C(Nc4nnnn42)c2ccccc2OC3)cc1` (stereo unspecified), the figure is -1.69% (inactive); as for `CCN1C(=O)CS/C1=N\c1nccs1`, 2.24% (inactive).
In the case of `CCCOc1cccc(C(=O)Nc2nnn(CCC)n2)c1` it was -1.6% (inactive); in that of `CN(C)CCCn1c(N)c(C#N)c2nc(C#N)c(C#N)nc21`, 2.01% (inactive).
`O=C(Cn1nnc(-c2ccc(CN3CCOCC3)cc2)n1)NC1CCCCC1`: the inhibition was -10.1% (inactive).
For `Cc1oc2nc(SCC(=O)NCc3cccnc3)nc(N)c2c1C`, the inhibition is 32.5% (inactive).
Consider `Cc1n[nH]c(C)c1S(=O)(=O)N1CCCC(C(=O)NCC2COc3ccccc3O2)C1` (stereo unspecified), for which the inhibition is 2.75% (inactive).
In the case of `Cc1ccc2c(NC(=O)C3CC3)cccc2n1` it was 3.59% (inactive).
As to `Nn1c(SCC(=O)NC(=O)NC2CCCC2)nnc1-c1ccccc1F`, the inhibition was -5.68% (inactive).
As for `CC(C)(C)n1c(=O)[nH]c2c(c1=O)CCC2`, the figure is 21.8% (inactive); as for `CCCNc1ncnc2sc(C)c(C)c12`, 6.02% (inactive).
In the case of `CCOc1ccc(NC(=O)Nc2ccc(N(C)C(C)=O)cc2)cc1` it was 6.8% (inactive); in that of `CN1C(=O)c2ccc(NC(=O)C3CCCCC3)cc2C1=O`, 16.2% (inactive); in that of `CCc1ccccc1N(CC(=O)NCCSCc1ccco1)S(C)(=O)=O`, -0.33% (inactive).
As for `O=c1cc(CO)oc(CN2CCC(Cc3ccccc3)CC2)c1O`, the figure is 8.32% (inactive); as for `COC(=O)C(C)n1cnc2c(nnn2-c2cccc(Cl)c2)c1=O` (stereo unspecified), -3.96% (inactive); as for `COc1ccc(-n2c(SCC(=O)NCc3cccs3)nnc2-c2ccoc2C)cc1`, -10% (inactive).
Take `COCCOC(=O)C1=C(C)NC(=O)NC1c1ccc(Cl)cc1` (stereo unspecified): the inhibition is 5.89% (inactive).
In the case of `Cn1c(SCC(=O)c2cccs2)nnc1-c1ccco1` it was 0.18% (inactive).
As for `CCOC(=O)Cn1c(=O)oc2cc(S(=O)(=O)NCC3CCCO3)ccc21` (stereo unspecified), the figure is -10.8% (inactive); as for `COC(=O)C1=C(C)NC2=C(C(=O)c3ccccc32)C1c1ccc(-c2ccc(C(=O)O)cc2)o1` (stereo unspecified), 56% (active); as for `COC(C)(C)[C@]12CC(O)(C(C)C)ON1[C@H]1CCCCC1N2O` (stereo partly specified), -23.5% (inactive).
In the case of `O=S(=O)(c1cccs1)N1CCc2ccccc2C1` it was 1.16% (inactive); in that of `Cc1nn(-c2ccccc2)c2c1C(=O)NC(=O)C(C)(C)C2`, -21.3% (inactive); in that of `CCOC(=O)c1cc2c(n(-c3ccc(C)cc3)c1=O)CCCC2=O`, 3.58% (inactive).
As to `Cc1cc(C(=O)OCC(=O)NCc2ccco2)c(C)n1-c1ccccc1`, the inhibition is 8.87% (inactive).
Turning to `CCc1nc(C)cn1S(=O)(=O)c1cc(OC)c(C)cc1C`, the inhibition was -31.2% (inactive).
As for `COc1ccccc1-n1cnc2cc(NS(=O)(=O)c3ccccc3)ccc21`, the figure is -7.71% (inactive); as for `CCSC(C)CC1C/C(=N/O)c2c(C)noc2C1` (stereo unspecified), 12.5% (inactive).
Regarding `CC1=NC2(CCCc3c2no[n+]3[O-])N(O)C1(C)C` (stereo unspecified), the inhibition is 10.4% (inactive).
In the case of `Cc1cccc(N2CCN(C(=O)c3cc4c(=O)[nH]c5ccccc5c4n3C)CC2)c1C` it was 50.9% (active).
For the compound `OC(COc1ccccc1)Cn1cc(Br)cn1` (stereo unspecified), the inhibition is -0.2% (inactive).
For `CCOC(=O)C1CCN(C(=O)CSc2cc(=O)n(C)c3ccccc23)CC1`, the inhibition is 3.52% (inactive).
With `O=C(CSc1nc2[nH]ncc2c(=O)n1-c1ccccc1)N1CCCc2ccccc21`, the inhibition is 50.2% (active).
In the case of `CC1Cn2c(nnc2-c2cccs2)S1` (stereo unspecified) it was -6.93% (inactive); in that of `CCOc1cc(-c2conc2N)cc(OCC)c1OCC`, 0.9% (inactive); in that of `COc1ccc(-n2ncc3c(N4CCc5ccccc54)ncnc32)cc1`, -0.04% (inactive).
As to `COc1ccccc1N1CCN(C(=O)CSc2nnc(-c3ccoc3C)o2)CC1`, the inhibition was 2.49% (inactive).
As for `COc1cccc(-n2c(Cc3cc(=O)[nH]c(=O)[nH]3)nnc2SCC(=O)Nc2ccccc2)c1`, the inhibition was 6.14% (inactive).
As for `COCCOC(=O)C1=C(C)N=c2s/c(=C\c3cccs3)c(=O)n2C1c1cccs1` (stereo unspecified), the figure is -3.72% (inactive).
`COc1ccc2c(CC(=O)Nc3nnc(C4CC4)s3)coc2c1`: the inhibition was 11.4% (inactive).
In the case of `COC(=O)c1ccc(NC(=O)CSc2nnc(-c3ccncc3)n2C)cc1` it was -30.5% (inactive); in that of `Cc1nnc(NC(=O)CSc2nccn2-c2cccc(C)c2C)s1`, -0.12% (inactive); in that of `Cc1nc(-c2ccc(NC(=O)c3cccs3)cc2)cs1`, -3.52% (inactive).
As for `O=C(Nc1c(Cl)cccc1Cl)C1CCC1`, the figure is -12.7% (inactive); as for `Cc1ccc(C(=O)NCCNS(=O)(=O)c2ccccc2)cc1`, 9.54% (inactive); as for `O=C(Oc1ccc2c(c1)CCC2)N1CCOCC1`, -9.77% (inactive).
Take `Cn1c(=O)c2c(nc(OCc3cccnc3)n2Cc2ccccc2)n(C)c1=O`: the inhibition was -22.4% (inactive).
As for `CC(C)C(C(=O)NC1CCCCC1)N(CC1CCCO1)C(=O)CNS(=O)(=O)c1ccc(F)cc1` (stereo unspecified), the figure is 42% (inactive); as for `Cc1cc(N2C(=O)c3ccc(C(=O)NCc4ccccc4)cc3C2=O)no1`, 6.5% (inactive).
As for `Cc1ccc(-c2noc(CCC(=O)Nc3ccccc3N3CCN(C)CC3)n2)cc1`, the inhibition was -3.7% (inactive).
As to `Cc1nnc(SCC(=O)N2CCc3ccccc32)n1-c1ccccc1`, the inhibition was 17.3% (inactive).
`COc1cccc(C2/C(=C(/O)c3ccc(F)cc3)C(=O)C(=O)N2CCN(C)C)c1` (stereo unspecified): the inhibition is 3.73% (inactive).
On to `COC(=O)C1=C(C)NC(=O)NC1/C=C/c1ccccc1` (stereo unspecified), for which the inhibition was -8.21% (inactive).
As for `CC(CCc1ccccc1)NC(=O)c1ccc(Br)o1` (stereo unspecified), the figure is 9.59% (inactive).
Consider `Cc1cccc(N2C(=O)SC(N(CC(=O)O)c3cccc(C)c3)C2=O)c1` (stereo unspecified), for which the inhibition was 11.8% (inactive).
In the case of `O=C(c1ccco1)N1CCN(CC(=O)N(C2CCCCC2)C2CCS(=O)(=O)C2)CC1` (stereo unspecified) it was 8.56% (inactive).
As for `CCC(=O)Nc1ccccc1N1CCN(S(C)(=O)=O)CC1`, the figure is 6.41% (inactive).
As for `COc1ccc(F)cc1S(=O)(=O)Nc1ccc2c(c1)OCO2`, the figure is 12.4% (inactive); as for `O=c1c2ccccc2nc(CSc2nnnn2-c2ccccc2)n1-c1ccccc1`, 11.8% (inactive).
For `CCCCn1c(SCC(=O)NCC2CCCO2)nc2ccc(N3CCOCC3)cc2c1=O` (stereo unspecified), the inhibition is 20.6% (inactive).
As for `O=C(Oc1cccnc1)c1cc2ccccc2oc1=O`, the figure is 10.3% (inactive); as for `CC(CN1CCCCC1)OC(=O)c1ccccc1Cl` (stereo unspecified), -18.9% (inactive); as for `COC(=O)C1C(=O)CC(C)(O)C(C(=O)OC)C1c1ccc2c(c1)OCO2` (stereo unspecified), 4.11% (inactive).
Regarding `COc1ccc(C(c2nnnn2Cc2cccs2)N2CCN(c3ccccc3)CC2)cc1OC` (stereo unspecified), the inhibition was -17.2% (inactive).
With `Cn1c(C(=O)NCCN2CCc3ccccc3C2)cc2c(=O)[nH]c3ccccc3c21`, the inhibition is 31% (inactive).
In the case of `O=C(Cn1nnc2ccccc2c1=O)Nc1cc(C(F)(F)F)ccc1N1CCOCC1` it was 36.2% (inactive); in that of `CCOC(=O)N1CCN(Cc2oc(CO)cc(=O)c2O)CC1`, 30.4% (inactive); in that of `CN1c2ccccc2-c2nc3ccccc3n2C1c1ccco1` (stereo unspecified), -25.5% (inactive).
In the case of `CC(=O)Nc1cc2ccc(OC(C)=O)cc2oc1=O` it was 1.98% (inactive); in that of `O=C(CSc1nnc(-c2ccco2)n1-c1ccccc1)NCCc1ccccc1`, -9.86% (inactive); in that of `COc1ccccc1Oc1ccc(S(=O)(=O)Nc2cccnc2)cc1`, -6.18% (inactive).
For `CSC1=NCCN1C(=O)c1ccc(S(=O)(=O)N2CCOCC2)cc1`, the inhibition is -8.44% (inactive).
In the case of `Cc1cc(C)c(NC(=O)CS(=O)CC(=O)Nc2cccnc2)c(C)c1` (stereo unspecified), the inhibition was -12.3% (inactive).
In the case of `Cn1c(=O)c(C(=O)Nc2ncccn2)c(O)c2ccccc21` it was 1.1% (inactive).
On to `CC(=O)OCc1cc(=O)n(C)c(=O)n1C`, for which the inhibition was 15.5% (inactive).
In the case of `CCO/C([O-])=N/c1c[n+](N2CCOCC2)no1` it was -14.5% (inactive); in that of `Cc1ccc(CNC(=O)C2CCCN(S(C)(=O)=O)C2)cc1` (stereo unspecified), 4.5% (inactive).
In the case of `CC(C)CNC(=O)C1CCCN(S(=O)(=O)c2ccc(-n3cnnn3)cc2)C1` (stereo unspecified) it was 10.4% (inactive); in that of `C[C@H](NC(=O)OC(C)(C)C)c1nnc(SCC(=O)Nc2ccc(Br)cc2)o1`, 13% (inactive).
For `COc1cccc(CN2C(=O)CCC2(C)C(=O)NC2CCCCCC2)c1` (stereo unspecified), the inhibition was 10.3% (inactive).
